# FBPA Giardia inh: qHTS Assay for Inhibitors of Fructose-1,6-bisphosphate Aldolase from Giardia Lamblia. Potency, µM (highest dose often 59.6 µM), for the others: at the highest dose activity, negative = inhibition, most hits filed as inhibitors. A8B2U2. purified Giardia FBPA. 290,000 tested, 0.71% active; also: potency is read from the fitted curve at half-maximal effect; % is scaled to controls: 0 for no effect and ±100 for the full control effect; nearly all actives have a fitted effect of over 55% in size
# Target sequence (A8B2U2 whole entry, looked up): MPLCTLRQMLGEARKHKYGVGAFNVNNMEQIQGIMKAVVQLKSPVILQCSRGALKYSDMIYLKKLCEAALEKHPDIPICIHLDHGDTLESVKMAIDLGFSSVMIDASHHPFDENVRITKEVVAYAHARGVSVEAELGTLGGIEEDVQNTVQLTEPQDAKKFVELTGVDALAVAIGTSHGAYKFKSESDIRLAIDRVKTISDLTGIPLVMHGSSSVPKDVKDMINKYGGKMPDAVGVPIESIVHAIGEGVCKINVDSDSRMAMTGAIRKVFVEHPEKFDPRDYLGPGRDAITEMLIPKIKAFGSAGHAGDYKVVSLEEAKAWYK
#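 40 nM FBPA preincubated 10 min at RT with compound (up to 57.5 uM final), then substrate plus GAPDH/TPI/NAD/arsenate coupling and diaphorase/resazurin added. Fluorescence read after 20 min at RT, 525/598 nm.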
# Shiga inhibitor: A qHTS for Small Molecule Inhibitors of Shiga Toxin; Vero cells, Shiga toxin protein synthesis inhibition reporter; inhibition, % at 38.7 µM; 290,000 tested, 9.2% active; in the data active = inhibition mostly above about 28%, no sharp cut-off; inactive = mostly below about 43%; also: 0% is about no effect
# TbPYK inhibitor: qHTS of Trypanosoma Brucei Inhibitors; TbPYK enzyme, Kinase-Glo Plus ATP luminescence, 45 min; pyruvate kinase (Trypanosoma brucei), Q57TT1; 410,000 tested, 0.12% active; Potency, µM (series often up to 76.8 µM), inactives show at the top dose activity, negative = inhibition, usual class: inhibitors; also: potency is read from the fitted curve at half-maximal effect; % is scaled to controls: 0 for no effect and ±100 for the full control effect; nearly all actives have a fitted effect of over 50% in size
#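 Assay buffer: 50 mM TEA pH 7.2, 100 mM KCl, 10 mM MgCl2, 0.05% BSA, 0.01% Tween-20. Pyruvate kinase from T. brucei plus substrate met compound, then ADP (130 uM final). Luminescence was read post 45 min RT.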
# RE007 growth inh: qHTS Assay for Inhibitors of the HIV-1 protein Vpr; S. pombe RE007 Vpr strain, BacTiter-Glo ATP luminescence, 24 h; Potency, µM (titrated, usually from 92.2 µM), inactives show top-dose activity change, negative = less growth, usual class: inhibitors; 360,000 tested, 0.21% active; active = well fitted falling curve with a large enough effect; inconclusive = small, poorly fitted or top-dose-only effect; inactive = no such curve, though single readings can be large or run the other way; also: potency is read from the fitted curve at half-maximal effect; % is scaled to controls: 0 for no effect and ±100 for the full control effect; nearly all actives have a fitted effect of over 50% in size
#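 Fission yeast strain RE007, carrying one chromosomally integrated HIV-1 vpr copy, was seeded at OD 0.01 in PMG+AL medium with 23 nL pinned compound. After 24 h at 30 °C and 99% humidity, viability was read by BacTiter-Glo luminescence.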
# CHX counter: Cycloheximide Counterscreen for Small Molecule Inhibitors of Shiga Toxin. AID 2314, 2010. max response, %. 300,000 tested, 12% active. cell reporter, cycloheximide protein synthesis inhibition counterscreen; in the data active = max response mostly above about 13%, no sharp cut-off; inactive = mostly below about 14%; also: read at 38.3 µM for the half of the compounds with a filed dose; 0% is about no effect
# LmPK inhibitor: qHTS Assay for Inhibitors of Leishmania Mexicana Pyruvate Kinase (LmPK); 290,000 tested, 0.37% active; Potency, µM (doses to about 57.5 µM), for the others: top-dose activity change, negative = inhibition, usual class: inhibitors; Q27686; purified LmPK, Kinase-Glo ATP luminescence, 1 h; also: potency is read from the fitted curve at half-maximal effect; % is scaled to controls: 0 for no effect and ±100 for the full control effect
#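 In 50 mM imidazole pH 7.2 with 7 mM MgCl2, LmPK (0.1 nM) turned over PEP (0.5 mM) and ADP (0.1 mM) for 1 h at room temperature. Luciferase read-out of ATP.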
# Starred values were filed as active, the others as inactive; ? = inconclusive; . = no result given; + = active, no number; [ ] = dose if it differs, or a comment. This excerpt belongs to a sample that is enriched for hits. Unless noted, calls follow the shape of the dose curve; as a rule, active = well fitted curve in the direction sought with a large enough effect; inconclusive = small, poorly fitted or top-dose-only effect, or another doubt; inactive = no such curve, though single readings can be large; an effect the other way counts as inactive or inconclusive.
SMILES,FBPA Giardia inh,Shiga inhibitor,TbPYK inhibitor,RE007 growth inh,CHX counter,LmPK inhibitor
Cc1ccc(/C=C2\SC(=O)N(CCC(=O)N3CCN(C)CC3)C2=O)cc1,-6%,45*,-4%,-16%,27*,5%
COc1ccc(/C=C/C(=O)O/N=C(\N)c2ccccn2)cc1OC,.,.,2%,-20%,.,.
COc1cc2c(cc1OC)n(Cc1ccc([N+](=O)[O-])cc1)c(=O)n1nc(-c3ccccc3)nc21,.,.,5%,.,.,.
COC(=O)c1ccc(Cl)cc1NC(=O)N1CCC(CN2CCC(C)CC2)CC1,.,.,3%,.,.,.
COc1cc(OC)c(NC(=O)c2sc3nc4n(c(=O)c3c2C)CCCC4)cc1Cl,.,.,-1%,.,.,.
COc1ccc(Nc2oc(COc3ccc(Cl)cc3)nc2C#N)cc1,-11%,-3,3%,6%,2,1%
CC(=O)Nc1ccc(-c2nc3ccccc3c(=O)o2)cc1,-3%,20,-14%,6%,-8,0%
CN(C)c1ccc(/C=N/NC(=O)c2cnc3ccccc3c2)cc1,3%,4,-10%,-9%,0,-4%
Oc1ccc(-c2csc(-c3c[nH]c4ccccc34)n2)c(O)c1,-1%,60*,-5%,7%,70*,2%
CC(/C=C/c1ccccc1)=N/O,6%,22,-4%,-8%,19*,-7%
CN(C)C=C1C(=O)c2ccccc2C1=O,-12%,65*,-11%,3%,27*,3%
CCc1ccccc1-n1cnc2cc(C(=O)NC3CCCCCC3)ccc21,.,.,1%,.,.,.
COCCN(CCOC)C(=O)c1cc2c(=O)n3ccccc3nc2n1C,.,.,-2%,.,.,.
O=C(Nc1ccccc1)Nc1ccc2ccccc2n1,-3%,72,-1%,10%,16,0%
COc1ccc2cc(C3CC(c4ccco4)=NN3C(=O)CCC(=O)O)c(Cl)nc2c1 (stereo not given),9%,10,-6%,-1%,-1,0%
O=C(Cc1ccc(-c2ccccc2)cc1)N1CCOCC1,-3%,17,7%,-8%,9,1%
COc1ccc(CCNC(=O)Nc2ccc3c(c2)c(=O)n(C)n3Cc2ccc(Cl)cc2)cc1OC,.,.,1%,11%,.,.
N#CCCn1c(=O)c(-c2ccccc2)nc2cnc(N3CCOCC3)nc21,1%,.,.,.,.,.
CCOc1ccccc1/C=N/Nc1ccnc(=O)[nH]1,-10%,28,9%,1%,24*,-2%
CC(=O)Nc1cccc2cccnc12,.,15,.,.,-6,.
c1ccc2[nH]c(CSc3nccs3)nc2c1,-23%,75*,8%,-3%,23*,-14%
O=C(Cn1nnc(-c2cccs2)n1)NCCc1ccccc1,3%,29,1%,0%,20*,1%
CCOc1ccccc1C(=O)Nc1cccc2cccnc12,-15%,19*,4%,-7%,20*,-5%
Cc1cc(Nc2cccc(Cl)c2)c2ccccc2n1,2%,-6,-6%,-2%,1,-5%
CCOC(=O)c1cccc(NC(=O)Cc2ccc(NC(=O)N3CCCCc4ccccc43)cc2)c1,.,.,3%,.,.,.
SMILES,FBPA Giardia inh,Shiga inhibitor,TbPYK inhibitor,RE007 growth inh,CHX counter,LmPK inhibitor
c1ccc(-c2cc3c(-n4cccc4)ncnc3o2)cc1,7%,102*,0%,-20%,69*,2%
N=c1oc2ccccc2cc1C(=O)Nc1cccc(F)c1,0%,73*,-1%,-2%,41*,-3%
O=C(Nc1ccc(Cl)cc1)N1CCN(c2ncccn2)CC1,3%,46,1%,-11%,20*,-2%
O=C(NC(=S)Nc1ccccc1)c1ccc(-c2ccccc2)cc1,5%,19,9%,-16%,16,-2%
CC(C)C[C@@H](CC(=O)N[C@@H](CCC(=O)O)CC(=O)O)NC(=O)[C@@H]1CCCC[C@H]1NC(=O)C[C@@H](NC(=O)C[C@H](Cc1c[nH]c2ccccc12)NC(=O)[C@@H]1CNCC[C@H]1N)C(C)C,-10%,.,.,.,.,.
Cc1cc(C)c(NC(=S)N(CCN(C)C)Cc2cccs2)c(C)c1,6%,-9,11%,-15%,5,-3%
COc1cccc(CNc2ccc([N+](=O)[O-])cc2Cl)c1O,-6%,44,5%,-2%,39*,1%[11.5 µM]
CCNC(=O)CC1C(=O)N(c2ccccc2)C(=O)N1Cc1ccc(OC)cc1 (stereo not given),2%,-2,-4%,7%,13*,-2%
Fc1ccc(Cn2cnc3ccccc32)cc1,5%,12,6%,-3%,-2,0%
O=C(CSc1nccn1-c1ccc(F)cc1)Nc1ccc2c(c1)OCO2,.,45,0%,10%,5,4%
O=C(NC1CCCCCC1)C1CCCN(c2ncccn2)C1 (stereo not given),3%,38,4%,7%,24*,-3%
O=C(O)c1ccc(-c2nc(-c3ccccc3Cl)cs2)cc1,?,143*,2%,?,29*,-15%
COC(=O)CCn1[nH]c(=O)c2ccccc2c1=O,-11%,-10,5%,1%,-2,-4%
O=C(NCc1ccncc1)Nc1cccc(Cl)c1,-3%,13,-3%,-3%,16*,-3%
CC(C)CC(C(=O)NCCc1ccccc1)N1Cc2ccccc2C1=O (stereo not given),.,.,-11%,.,.,.
Cc1c(C)c2cc3c(c(C)c2oc1=O)OCN(CCc1ccccc1)C3,.,.,0%,.,.,.
CCCCN(C)CCNC(=O)Cn1ncc2c3ccccc3n(CCC)c2c1=O,.,.,-4%,.,.,.
Cc1cc2nn(-c3ccccc3)nc2cc1NC(=O)c1cccs1,4%,+,-1%,6%,22*,0%
Cn1c(O)c(/C=N/NC(=O)c2cc3ccccc3cc2O)c2ccccc21,27%,80*,3%,-26%,21,7%
CCOc1ccc(-c2cc(C(=O)N3CCN(c4cccc(C(F)(F)F)c4)CC3)c3ccccc3n2)cc1,.,.,7%,.,.,.
CCc1nnc(NC(=O)c2nc(S(=O)(=O)Cc3ccc(C)cc3)ncc2Cl)s1,.,78*,-13%,-17%,57*,2%
CC(C)(C)c1cc(C(=O)Nc2ccc(F)cc2)n(Cc2ccc(F)cc2)n1,-9%,43*,7%,-11%,26*,2%
CCc1ccc(OCC(=O)N/N=C(\C)c2ccc3c(c2)OCCO3)cc1,0%,-10,1%,-5%,13*,2%
Cc1ccc(NC(=O)C2CCCN(c3ncccn3)C2)cc1C (stereo not given),-4%,99*,-7%,4%,29*,0%
O=C(Nc1ccc2c(c1)OCO2)c1ccc(Br)c(S(=O)(=O)N2CCCC2)c1,0%,61*,-3%,-12%,28*,4%
C=CCOc1ccc(/C(O)=C2\C(=O)C(=O)N(CCCOC)C2c2ccc(O)c(OC)c2)cc1 (stereo not given),4%,-7,2%,?,-3,-5%

# High-throughput results as filed in PubChem BioAssay.
